Records with an inconclusive call do not appear. Where a call stands in place of a potency, no number is given. A structure can be active in one record and inactive in another. Activity calls are given as the source filed them. Unless noted, calls come from the whole dose curve; as a rule, active = well fitted curve in the direction sought with a large enough effect in the repeat runs; inconclusive = weak or mixed curves; inactive = no such curve, though single readings can be large; an effect the other way counts as inactive or inconclusive.
Experiments:
[1] = A CellTox Green Cytotoxicity Assay to monitor cytotoxicity in HEK293 cells - 32 hour (AID 1224881); note: nearly all actives have a fitted effect of over 40% in size; note: potency is the fitted concentration of half-maximal effect
Outline: (§1)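 Homogeneous no-lysis format: HEK293 cell suspension mixed with CellTox Green reagent, seeded, incubated 5 h at 37 C/5% CO2, then dosed by pintool with compound in DMSO.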

[2] = A CellTox Green Cytotoxicity Assay to monitor cytotoxicity in HepG2 cells - 0 hour (AID 1224882); note: nearly all actives have a fitted effect of over 35% in size
Outline: (§2)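 Fluorescent DNA-binding dye, 600 HepG2 cells/well, 5 h preincubation then compound in DMSO; same plates read at 0–40 h, 37 C.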

[3] = A CellTox Green Cytotoxicity Assay to monitor cytotoxicity in HepG2 cells - 32 hour (AID 1224883); note: nearly all actives have a fitted effect of over 50% in size
Outline: as §2

[4] = A CellTox Green Cytotoxicity Assay to monitor cytotoxicity in HEK293 cells - 8 hour (AID 1224884); note: nearly all actives have a fitted effect of over 35% in size
Outline: as §1

[5] = qHTS RealTime-Glo MT Cell Viability Assay in HepG2 cells - 16 hour (AID 1224885); note: nearly all actives have a fitted effect of over 50% in size
Outline: (§3)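 Cells + NanoLuc/prosubstrate dispensed (600 cells/well) → 5 h at 37 C/5% CO2 → compounds in DMSO transferred → 40 h incubation at 37 C, luminescence read at 0, 8, 16, 24, 32, 40 h.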

[6] = qHTS RealTime-Glo MT Cell Viability Assay in HEK293 cells - 24 hour (AID 1224886); note: top concentration of the series differs between compounds; nearly all actives have a fitted effect of over 50% in size
Outline: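 Tox21 10K qHTS, HEK293, 600 cells/well, RealTime-Glo reagent co-dispensed with cells; 5 h preincubation, compound by pintool, 37 C, luminescence at 0–40 h.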

[7] = A CellTox Green Cytotoxicity Assay to monitor cytotoxicity in HEK293 cells - 16 hour (AID 1224888); note: nearly all actives have a fitted effect of over 35% in size
Outline: as §1

[8] = qHTS RealTime-Glo MT Cell Viability Assay in HepG2 cells - 0 hour (AID 1224889); note: nearly all actives have a fitted effect of over 50% in size
Outline: as §3

[9] = A CellTox Green Cytotoxicity Assay to monitor cytotoxicity in HepG2 cells - 8 hour (AID 1224890); note: nearly all actives have a fitted effect of over 45% in size
Outline: as §2

[10] = qHTS assay to identify small molecule antagonists of the estrogen receptor alpha (ER-alpha) signaling pathway using the BG1 cell line in the presence of 0.1 nM 17-beta-estradiol - cell viability counter screen (AID 1259241); note: nearly all actives have a fitted effect of over 40% in size
Outline: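 VM7Luc4E2 cells (endogenous ER-alpha, 4×ERE-luciferase), hormone-starved 5 days in charcoal-stripped FBS, were treated with compounds plus 0.1 nM 17beta-estradiol for 22 hr at 37C; viability read in same wells as CellTiter-Fluor live-cell protease fluorescence.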

[11] = qHTS assay to identify small molecule antagonists of the androgen receptor (AR) signaling pathway using the MDA cell line in the presence of 0.5 nM R1881 - cell viability counter screen (AID 1259242); note: nearly all actives have a fitted effect of over 45% in size
Outline: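 Human breast carcinoma MDA-kb2 cells, cultured without CO2, receive compounds alongside 0.5 nM (final) R1881 agonist. After 16 hr at 37C, viability is taken as live-cell protease signal.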

[12] = qHTS assay to identify small molecule HDAC inhibitors (AID 1259364);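 note: wild-type HCT-116 cells with endogenous class I/II HDAC activity; top concentration of the series differs between compounds; nearly all actives have a fitted effect of over 45% in size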
Outline: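 After a 2 hr compound incubation (37C, 5% CO2), HCT-116 cells seeded at 1,500/well the day before received HDAC-Glo reagent; signal read as luminescence after 30 min at room temperature.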

[13] = qHTS assay to identify small molecule HDAC inhibitors - cell viability counter screen (AID 1259365)
Outline: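 Wild-type HCT-116 cells were seeded at 1,500 per well, incubated overnight at 37 C, then exposed to compounds in DMSO for 2hr. Viability was read by CellTiter-Glo luminescence after 30min at room temperature.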

[14] = qHTS assay to identify small molecule agonists of the sonic hedgehog signaling (Shh) pathway - cell viability counter screen (AID 1259366); note: nearly all actives have a fitted effect of over 50% in size
Outline: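 NIH/3T3-derived 3T3 Gli1-Luc cells (stable Gli1-responsive firefly luciferase reporter) were seeded, rested 4 hr at 37 C/5% CO2, then exposed to compounds in DMSO for 24 hr; viability was read by CellTiter-Fluor fluorescence in the same wells.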

[15] = qHTS assay to identify small molecule antagonists of the sonic hedgehog signaling (Shh) pathway - cell viability counter screen (AID 1259367); note: nearly all actives have a fitted effect of over 55% in size
Outline: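 Cytotoxicity was assessed in parallel with Shh reporter activity by measuring live-cell protease fluorescence (CellTiter-Fluor) in NIH/3T3 cells stably carrying Gli1-Luc, treated with compound under conditioned medium stimulation for 23 hr plus 1 hr reagent incubation.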

[16] = qHTS RealTime-Glo MT Cell Viability Assay in HEK293 cells - 8 hour (AID 1224887); note: nearly all actives have a fitted effect of over 50% in size; note: potency is the fitted concentration of half-maximal effect
Outline: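 Measured as luminescence from the same continuously cultured HEK293 wells at successive time points (0, 8, 16, 24, 32, 40 h) after compound addition. Reagent present from seeding; dosing at 5 h; incubation 37 C.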

[17] = target: Estrogen receptor (Homo sapiens) (UniProt P03372); assay: qHTS assay to identify small molecule antagonists of the estrogen receptor alpha (ER-alpha) signaling pathway using the BG1 cell line in the presence of 0.1 nM 17-beta-estradiol (AID 1259244); note: nearly all actives have a fitted effect of over 50% in size
Estrogen receptor (Homo sapiens), sequence (P03372 whole entry, looked up): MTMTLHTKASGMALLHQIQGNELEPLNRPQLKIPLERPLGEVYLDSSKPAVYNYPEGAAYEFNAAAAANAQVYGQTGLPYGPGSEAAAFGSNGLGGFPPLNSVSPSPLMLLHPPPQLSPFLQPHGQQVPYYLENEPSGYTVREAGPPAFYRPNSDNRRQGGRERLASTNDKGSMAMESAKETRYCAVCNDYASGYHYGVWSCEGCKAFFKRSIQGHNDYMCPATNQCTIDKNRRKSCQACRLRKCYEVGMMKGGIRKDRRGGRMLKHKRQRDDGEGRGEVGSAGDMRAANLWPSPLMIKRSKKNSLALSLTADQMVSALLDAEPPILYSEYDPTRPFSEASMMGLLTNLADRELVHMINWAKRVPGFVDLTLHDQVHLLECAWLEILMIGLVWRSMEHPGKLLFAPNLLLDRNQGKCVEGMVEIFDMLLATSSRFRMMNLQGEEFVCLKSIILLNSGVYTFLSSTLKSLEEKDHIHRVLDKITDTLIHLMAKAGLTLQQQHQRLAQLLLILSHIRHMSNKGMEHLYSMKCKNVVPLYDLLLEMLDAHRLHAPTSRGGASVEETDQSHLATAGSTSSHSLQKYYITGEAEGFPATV
Outline: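 Seeding of stripped-serum-adapted VM7Luc4E2 cells, 24 h attachment, compound transfer, then 0.1 nM final 17beta-estradiol; after 22 h incubation, ONE-Glo reagent and luminescence reading.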

[18] = qHTS assay to identify small molecule phospholipidosis (PLD) inducers (AID 1259344; active = well fitted curve in the direction sought with a large enough effect; an effect the other way counts as inactive or inconclusive)
Outline: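 Cells (HepG2, 900 per well) attach for 4 h, receive LipidTOX Red and compound together, incubate 24 h at 37 C, are fixed 30 min with paraformaldehyde/Hoechst, then imaged at one site per well.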

[19] = target: Androgen receptor (Homo sapiens) (UniProt P10275); assay: qHTS assay to identify small molecule antagonists of the androgen receptor (AR) signaling pathway using the MDA cell line in the presence of 0.5 nM R1881 (AID 1259243); note: nearly all actives have a fitted effect of over 50% in size
Androgen receptor (Homo sapiens), sequence (P10275 whole entry, looked up): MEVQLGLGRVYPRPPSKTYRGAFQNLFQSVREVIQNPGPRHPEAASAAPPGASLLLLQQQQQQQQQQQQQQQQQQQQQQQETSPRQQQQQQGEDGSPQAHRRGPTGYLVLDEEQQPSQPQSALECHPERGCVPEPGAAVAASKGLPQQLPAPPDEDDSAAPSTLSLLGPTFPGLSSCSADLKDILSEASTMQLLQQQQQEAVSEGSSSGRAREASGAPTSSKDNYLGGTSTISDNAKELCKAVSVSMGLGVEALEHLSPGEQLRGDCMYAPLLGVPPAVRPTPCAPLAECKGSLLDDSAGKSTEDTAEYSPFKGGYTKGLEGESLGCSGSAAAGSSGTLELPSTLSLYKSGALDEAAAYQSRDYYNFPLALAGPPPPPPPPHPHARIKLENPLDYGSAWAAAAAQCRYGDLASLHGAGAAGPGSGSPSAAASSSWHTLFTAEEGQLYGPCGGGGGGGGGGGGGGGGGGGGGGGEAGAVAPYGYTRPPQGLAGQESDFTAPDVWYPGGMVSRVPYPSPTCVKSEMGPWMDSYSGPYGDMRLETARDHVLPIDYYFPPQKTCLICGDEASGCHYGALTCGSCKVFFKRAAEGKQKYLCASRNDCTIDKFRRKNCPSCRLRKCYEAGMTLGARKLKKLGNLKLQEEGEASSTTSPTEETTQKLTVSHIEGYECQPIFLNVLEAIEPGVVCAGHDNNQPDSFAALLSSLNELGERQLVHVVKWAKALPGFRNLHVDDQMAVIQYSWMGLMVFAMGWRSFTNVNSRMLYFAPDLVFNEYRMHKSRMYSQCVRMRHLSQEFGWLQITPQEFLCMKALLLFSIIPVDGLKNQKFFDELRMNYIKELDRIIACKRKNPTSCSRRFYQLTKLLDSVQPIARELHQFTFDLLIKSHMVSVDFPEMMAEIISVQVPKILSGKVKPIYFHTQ
Outline: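 Cells: MDA-kb2 (MMTV-luc). Stimulus: 0.5 nM R1881. Time: 16 hr, 37C, no CO2. Detection: ONE-Glo luminescence after 30 min at RT.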

For `CCC(=O)c1ccc(Cl)cc1`, the Potency [1] was “inactive”, the outcome [2] was “inactive” and the Potency [3] was “inactive”. The Potency [4] was “inactive”, the Potency [5] was “inactive” and the Potency [6] was “inactive”. The Potency [7] was “inactive”, the outcome [8] was “inactive” and the Potency [9] was “inactive”. The outcome [10] was “inactive”, the Potency [11] was “inactive” and the Potency [12] was “inactive”. The outcome [13] was “inactive” and the Potency [14] was “inactive”.

For `CCN1CCCC1CNC(=O)C(O)(c1ccccc1)c1ccccc1` (stereo not drawn), the Potency [1] was “inactive”, the outcome [2] was “inactive” and the Potency [3] was “inactive”. The Potency [4] was “inactive”, the Potency [5] was “inactive” and the Potency [6] was “inactive”. The outcome [8] was “inactive”, the Potency [9] was “inactive” and the outcome [10] was “inactive”. The Potency [11] was “inactive”, the Potency [12] was “inactive” and the outcome [13] was “inactive”. For the same compound, the Potency [14] was “inactive” and the Potency [15] was “inactive”.

With `O=C1CCCCC1Cl` (stereo not drawn) the Potency [1] was “inactive”, the outcome [2] was “inactive” and the Potency [3] was “inactive”. The Potency [4] was “inactive”, the Potency [5] was “inactive” and the Potency [6] was “inactive”. For the same compound, the Potency [16] was “inactive”, the outcome [8] was “inactive” and the Potency [9] was “inactive”. For the same compound, the outcome [10] was “inactive”, the Potency [11] was “inactive” and the Potency [12] was “inactive”. The outcome [13] was “inactive”, the Potency [14] was “inactive” and the Potency [15] was “inactive”.

For `CCN[C@@H](C)Cc1cccc(C(F)(F)F)c1`, the Potency [1] was “inactive”, the Potency [3] was “inactive” and the Potency [16] was “inactive”. The Potency [7] was “inactive”, the outcome [8] was “inactive” and the Potency [9] was “inactive”. For the same compound, the outcome [10] was “inactive”, the Potency [11] was “inactive” and the Potency [17] was “inactive”. The Potency [12] was “inactive”, the outcome [13] was “inactive” and the Potency [14] was “inactive”. The Potency [15] was “inactive”.

For `CC(C)(C)C(=O)C(Cl)Cl`, the Potency [1] was “inactive”, the outcome [2] was “inactive” and the Potency [3] was “inactive”. For the same compound, the Potency [4] was “inactive”, the Potency [6] was “inactive” and the outcome [8] was “inactive”. For the same compound, the Potency [9] was “inactive”, the outcome [10] was “inactive” and the Potency [11] was “inactive”. For the same compound, the Potency [12] was “inactive”, the outcome [13] was “inactive” and the Potency [14] was “inactive”. The Potency [15] was “inactive”.

With `C(COCC1CO1)OCC1CO1` (stereo not drawn) the Potency [1] was “inactive”, the outcome [2] was “inactive” and the Potency [3] was “inactive”. For the same compound, the Potency [4] was “inactive”, the Potency [5] was “inactive” and the Potency [6] was “inactive”. The Potency [7] was “inactive”, the outcome [8] was “inactive” and the Potency [9] was “inactive”. For the same compound, the outcome [10] was “inactive”, the Potency [11] was “inactive” and the Potency [12] was “inactive”. The outcome [13] was “inactive” and the Potency [14] was “inactive”.

For `CC(C)(O)C(Cl)(Cl)Cl`, the Potency [1] was “inactive”, the outcome [2] was “inactive” and the Potency [3] was “inactive”. The Potency [4] was “inactive”, the Potency [5] was “inactive” and the Potency [6] was “inactive”. For the same compound, the Potency [16] was “inactive”, the outcome [8] was “inactive” and the Potency [9] was “inactive”. The outcome [10] was “inactive”, the Potency [11] was “inactive” and the Potency [18] was “inactive”. The Potency [12] was “inactive”, the outcome [13] was “inactive” and the Potency [14] was “inactive”.

In the case of `[O-][Br+2]([O-])O`, the Potency [1] is reported as “inactive”, the Potency [3] is reported as “inactive” and the Potency [5] is reported as “inactive”. The Potency [6] was “inactive”, the Potency [16] was “inactive” and the Potency [7] was “inactive”. The outcome [8] was “inactive”, the Potency [9] was “inactive” and the outcome [10] was “inactive”. For the same compound, the Potency [11] was “inactive”, the Potency [19] was “inactive” and the Potency [17] was “inactive”. For the same compound, the Potency [12] was “inactive”, the outcome [13] was “inactive” and the Potency [14] was “inactive”. For the same compound, the Potency [15] was “inactive”.

With `O=P(O)(O)c1ccccc1` the Potency [1] was “inactive”, the outcome [2] was “inactive” and the Potency [3] was “inactive”. The Potency [4] was “inactive”, the Potency [5] was “inactive” and the Potency [6] was “inactive”. For the same compound, the Potency [7] was “inactive”, the outcome [8] was “inactive” and the Potency [9] was “inactive”. For the same compound, the outcome [10] was “inactive”, the Potency [11] was “inactive” and the Potency [17] was “inactive”. For the same compound, the Potency [12] was “inactive”, the outcome [13] was “inactive” and the Potency [14] was “inactive”. For the same compound, the Potency [15] was “inactive”.

With `C=C(C)[C@H]1CN[C@H](C(=O)O)[C@H]1CC(=O)O` the Potency [1] was “inactive”, the outcome [2] was “inactive” and the Potency [3] was “inactive”. For the same compound, the Potency [4] was “inactive”, the Potency [5] was “inactive” and the Potency [6] was “inactive”. The Potency [7] was “inactive”, the outcome [8] was “inactive” and the Potency [9] was “inactive”. The outcome [10] was “inactive”, the Potency [11] was “inactive” and the Potency [17] was “inactive”. For the same compound, the Potency [18] was “inactive”, the Potency [12] was “inactive” and the outcome [13] was “inactive”. The Potency [14] was “inactive” and the Potency [15] was “inactive”.

In the case of `ClC1=C(Cl)C2(Cl)C(CBr)CC1(Cl)C2(Cl)Cl` (stereo not drawn), the Potency [1] is reported as 54.9 µM (active) and inactive, the outcome [2] is reported as “inactive” and the Potency [3] is reported as “inactive”. The Potency [5] was “inactive”, the Potency [16] was 43.6 µM (active) and inactive and the outcome [8] was “inactive”. The Potency [9] was “inactive”, the outcome [10] was “inactive” and the Potency [11] was “inactive”. For the same compound, the Potency [17] was “inactive”, the Potency [18] was “inactive” and the Potency [12] was “inactive”. The outcome [13] was “inactive”, the Potency [14] was “inactive” and the Potency [15] was “inactive”.

For `O=C(O)c1c(Cl)ccc2cc(Cl)cnc12`, the Potency [1] was “inactive”, the outcome [2] was “inactive” and the Potency [3] was “inactive”. The Potency [4] was “inactive”, the Potency [5] was “inactive” and the Potency [6] was “inactive”. For the same compound, the Potency [16] was “inactive”, the Potency [7] was “inactive” and the outcome [8] was “inactive”. The Potency [9] was “inactive”, the outcome [10] was “inactive” and the Potency [11] was “inactive”. For the same compound, the Potency [12] was “inactive”, the outcome [13] was “inactive” and the Potency [14] was “inactive”. The Potency [15] was “inactive”.

Source: PubChem BioAssay (Tox21)
